In PubChem BioAssay AID485346 (Sanford-Burnham Center for Chemical Genomics, 2010) one finds inhibition data, which are given here for 90 compounds.

Each structure is given as a SMILES string. Screen size: about 330,000 compounds; about 10,000 (3%) were called active.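 Rule for the calls: active = inhibition of at least 50% at 8 µM in the primary screen; inactive = the rest.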 The list comes from a sample in which actives are over-represented; it also holds similar structures and randomly drawn compounds.

This assay deals with Protein Mdm4 (Homo sapiens) + E3 ubiquitin-protein ligase Mdm2 (Homo sapiens) (UniProt O15151+Q00987). The assay is described as follows: disruptors of Mdm2/MdmX RING complex – cell-based, luminescence, split luciferase, SaOS-2, uHTS, primary screen (AID 485346). Conditions: SaOS-2 split-luciferase Mdm2/MdmX complementation, at 8 µM, active compounds read high.
Sequence of Protein Mdm4 (Homo sapiens) + E3 ubiquitin-protein ligase Mdm2 (Homo sapiens) (O15151 whole entry, looked up): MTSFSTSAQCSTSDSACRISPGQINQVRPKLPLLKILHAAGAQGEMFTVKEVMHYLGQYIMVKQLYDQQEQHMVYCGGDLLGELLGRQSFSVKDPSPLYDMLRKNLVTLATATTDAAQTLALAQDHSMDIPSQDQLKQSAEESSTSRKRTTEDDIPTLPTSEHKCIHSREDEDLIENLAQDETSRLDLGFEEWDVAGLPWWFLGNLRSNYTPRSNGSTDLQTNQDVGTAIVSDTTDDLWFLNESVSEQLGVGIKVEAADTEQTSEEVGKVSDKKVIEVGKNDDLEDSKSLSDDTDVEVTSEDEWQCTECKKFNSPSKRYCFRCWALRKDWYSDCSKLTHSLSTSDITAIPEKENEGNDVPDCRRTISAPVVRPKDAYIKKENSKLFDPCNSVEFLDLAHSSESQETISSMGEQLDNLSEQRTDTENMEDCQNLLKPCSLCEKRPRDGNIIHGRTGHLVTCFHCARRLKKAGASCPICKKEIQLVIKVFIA
Sequence of Protein Mdm4 (Homo sapiens) + E3 ubiquitin-protein ligase Mdm2 (Homo sapiens) (Q00987 whole entry, looked up): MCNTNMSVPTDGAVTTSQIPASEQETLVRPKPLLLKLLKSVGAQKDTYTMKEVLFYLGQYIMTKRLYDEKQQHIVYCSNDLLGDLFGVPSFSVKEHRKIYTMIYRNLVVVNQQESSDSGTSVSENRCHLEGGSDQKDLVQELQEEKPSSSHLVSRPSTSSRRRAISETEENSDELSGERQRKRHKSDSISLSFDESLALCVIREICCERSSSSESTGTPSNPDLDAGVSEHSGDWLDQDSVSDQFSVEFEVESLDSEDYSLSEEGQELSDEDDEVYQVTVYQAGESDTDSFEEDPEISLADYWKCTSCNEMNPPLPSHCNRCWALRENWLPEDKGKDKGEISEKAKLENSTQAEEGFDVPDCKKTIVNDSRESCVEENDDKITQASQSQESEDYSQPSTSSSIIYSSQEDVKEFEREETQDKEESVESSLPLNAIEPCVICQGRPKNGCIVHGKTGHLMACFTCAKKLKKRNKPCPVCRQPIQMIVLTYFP
As a reminder, the inhibition is the drop in the measured response relative to a control, in per cent. For `COc1ccc(CN(C)C(=O)CC(c2ccccc2)c2ccccc2)cc1`, the inhibition is 2.66% (inactive). Next, `CC(=O)N1CCC(N(C(=O)Nc2ccc(Cl)cc2)C(C)C)CC1`: -29% (inactive). For `COC(=O)c1ccccc1NC(=O)C1(S(=O)(=O)c2ccc(Cl)cc2)CC1` the value was -0.27% (inactive). In the case of `Cc1cccc(-c2nc3ccc(C(=O)NCCN4CCN(C)CC4)cc3nc2-c2cccc(C)c2)c1`, the inhibition is 93.2% (active). Consider `O=C(O)CS/C(=C\c1ccc(F)cc1)c1nc2ccccc2s1`, for which the inhibition was 21.7% (inactive).

`CCCc1nc2c(c(=O)c3ccccc3n2C)c(=O)n1C1CCCCCC1`: the inhibition was 76.1% (active). `CCCN(CCC)c1nc2c(C)cccn2c(=O)c1/C=C1/SC(=S)N(Cc2ccco2)C1=O`: the inhibition is 2.98% (inactive). For `CCOc1ccc(C(=O)Nc2ccc(CN3CCOCC3)cc2)cc1Cl`, the inhibition was -7.17% (inactive).

`COCCn1cnc2c1c(=O)n(Cc1ccc(Br)cc1)c(=O)n2Cc1ccccc1`: the inhibition was 31.5% (inactive).

Take `COc1ccc2c(c1)c1nc3n(c(=O)c1n2CC(=O)Nc1ccccc1)CCS3`: the inhibition was 41.9% (inactive). For `COc1ccc(-c2cc(C(=O)N(C)Cc3ccc(OC)c(OC)c3OC)c3ccccc3n2)cc1OC` the value was 63.2% (active).

On to `CCN(CC)C(=O)CC(c1ccc2c(c1)OCO2)c1c(OC)cc(OC)c2c(-c3ccccc3)cc(=O)oc12` (stereo not given), for which the inhibition was 13% (inactive).

With `CCc1ccc(CN(C)C(C)C(=O)Nc2ccc(S(=O)(=O)N3CCCC3)cc2)cc1` (stereo not given), the inhibition is 20.1% (inactive). As for `O=C1CC(Cc2ccc(Cl)cc2)C(=O)N1c1cc(Cl)ccn1` (stereo not given), the inhibition is -4.34% (inactive).

In the case of `O=C(c1cccc(S(=O)(=O)N2CCCC2)c1)N(Cc1ccco1)C1CCS(=O)(=O)C1` (stereo not given), the inhibition is 10.9% (inactive). Next, `CSc1ccc(NC(=O)N2CC(C)OC(C)C2)cc1` (stereo not given): 15% (inactive). In the case of `O=C(CN1CCN(C2CCS(=O)(=O)C2)CC1)N1N=C(c2ccc(Cl)cc2)CC1c1ccco1` (stereo not given), the inhibition was 26.2% (inactive). As for `Cc1ccc(N=C2NC(=O)/C(=C/C=C/c3ccco3)S2)cc1C`, the inhibition was 7.92% (inactive). Next, `COc1ccc(S(=O)(=O)Nc2ccc3c(c2)OCO3)cc1Cl`: 8.27% (inactive). For `CC(C)Nc1ncnc2c1nnn2Cc1ccccc1`, the inhibition is -2.35% (inactive). As for `Cc1cccc(-[n+]2c(-c3cccc(Br)c3)[nH]c3nc4ccccc4nc32)c1`, the inhibition is 42.8% (inactive). `COc1ccc(CNC(=O)c2ccc3oc(C(C)C)nc3c2)cc1`: the inhibition was -34.8% (inactive). Next, `CCSc1nc(=S)n(CC)c(C)c1C(C)=O`: 14.7% (inactive); `CCN(C(=O)Cc1c(C(=O)O)n(CC)c2ccccc12)c1ccccc1C`: 13.2% (inactive); `C=C(C)COc1ccc(-c2ncncc2-c2ccc(OC)cc2)c(O)c1`: 29.3% (inactive).

Turning to `COC(=O)c1ccc(Nc2ncnc3sccc23)cc1`, the inhibition was 1.96% (inactive). Regarding `COc1cccc(OC)c1C(=O)Nc1ccc2c(c1)n(C)c(=O)n2C`, the inhibition is 6.22% (inactive). Consider `O=C(CNC(=O)C12CC3CC(CC(C3)C1)C2)OCC(=O)N1CCCCC1`, for which the inhibition is 19.2% (inactive). On to `COc1ccc(/C=C/c2c(-c3cccc(C)c3)oc3ccc(-c4ccc5c(c4)OCO5)cc23)cc1`, for which the inhibition was 6.97% (inactive). In the case of `COC(C[C@@H](O)C[C@H](O)[C@H](C)OCc1ccccc1)OC`, the inhibition was -23% (inactive).

`CC1(C)S[C@@H]2[C@H](NC(=O)COc3ccccc3)C(=O)N2C1C(=O)OCc1ccccc1` (stereo not given in full): the inhibition was -0.93% (inactive). `COc1ccc(CNC(=O)COC(=O)CCS(=O)(=O)c2ccc(C)cc2)cc1OC`: the inhibition was 21.8% (inactive). For `Cn1nc(-c2ccccc2)c(CO)c1Sc1ccccc1`, the inhibition is 8.85% (inactive).

For the compound `Cc1cc(C)c2nc(N(CCN(C)C)C(=O)/C=C/c3cccs3)sc2c1`, the inhibition was 47.5% (inactive). As to `CCOC(=O)[C@H]1[C@H]2COc3cc(OC)ccc3[C@@H]2N2C(=O)CN(Cc3ccc(Cl)cc3)C(=O)[C@@]12C`, the inhibition was -12% (inactive). Next, `COc1cc(OC)c(OC)cc1/C=N/Nc1ncnc2c1[nH]c1ccc(C)cc12`: 78.4% (active); `CC(C)c1ccc(Cc2nnc(NCCCO)[nH]c2=O)cc1`: -3.05% (inactive).

Turning to `CCOc1cnc(C(=O)NNC(=O)c2ccccc2Br)o1`, the inhibition was -14.2% (inactive). For `CC(=O)Nc1ccc(Nc2nc3c(S(=O)(=O)c4ccc(C)c(C)c4)nnn3c3ccccc23)cc1` the value was 23.4% (inactive); for `Cc1c(Cl)c([N+](=O)[O-])nn1Cc1ccc(C(=O)N/N=C\c2cc(Cl)ccc2O)o1`, 68.9% (active). Turning to `O=C(O)CCCN1C(=O)c2ccccc2Sc2ncccc21`, the inhibition was -8.61% (inactive). For `CC(=NCC1CCCO1)c1c(O)[nH]c(=O)[nH]c1=O` (stereo not given) the value was 60.2% (active); for `CC(C)(C)OC(=O)Nc1ccc([C@@H](NC(=O)OC(C)(C)C)C(=O)OC(C)(C)C)cc1`, 2.33% (inactive); for `CN1C(=O)/C(=C/c2ccco2)SC1=Nc1cccc(C(=O)O)c1`, -14.1% (inactive).

On to `COc1ccccc1C1=CC(=O)C[C@H](c2ccc(F)cc2)C1`, for which the inhibition is -0.761% (inactive). For `N#Cc1cccc(NC(=O)C2CCCN(C(=O)c3ccc(Cl)cc3)C2)c1` (stereo not given) the value was 27.2% (inactive); for `Cc1ccccc1C(CC(=O)c1cccs1)C(C#N)C#N` (stereo not given), 75.4% (active). For `Cc1cc(C)cc(NC(=S)NCc2ccc(F)cc2)c1` the value was -4.57% (inactive); for `COc1ccc(CC(=O)NCc2nnc(SCC(=O)Nc3ncc(C)s3)n2C)cc1`, 6.63% (inactive). Next, `O=C(Nc1cccc2cccnc12)c1cccc(Cl)c1`: -3.29% (inactive). As for `CCCCOc1ccc(C(=O)N/C(=C/C=C/c2ccccc2)C(=O)N2CCOCC2)cc1`, the inhibition was -5.91% (inactive). Next, `COc1ccc(C2(CNC(=O)Cc3ccc(OC)c(OC)c3)CCCC2)cc1`: 10.1% (inactive); `CN(CC(=O)NC(=O)Nc1ccccc1F)Cc1ccccc1`: -18% (inactive). For `CCCC(=O)NC(C)C(c1cccs1)N1CCN(c2ccccc2)CC1` (stereo not given), the inhibition is 18.2% (inactive). As to `CN(c1ccccc1)S(=O)(=O)c1ccc(C(=O)N2CCN(c3ccccc3Cl)CC2)cc1`, the inhibition is 28.8% (inactive).

Regarding `COc1ccc(/C=C/C(=O)Nc2ccc(C34CC5CC(CC(O)(C5)C3)C4)cc2)cc1OC`, the inhibition was 59.1% (active). For `O=c1c([N+](=O)[O-])cccn1Cc1ccc(F)cc1Cl` the value was 10.4% (inactive); for `CC(Nc1nc(N2CCN(CCO)CC2)nc2ccccc12)c1ccccc1` (stereo not given), -4.68% (inactive); for `Oc1c(CN2CCN(c3ccc(F)cc3)CC2)cc(Cl)c2cccnc12`, 65% (active).

In the case of `COc1ccc(C)cc1NC(=O)c1cc(-c2ccccc2)nc2c1cnn2C(C)C`, the inhibition was 11.5% (inactive). Next, `CCN(CC)S(=O)(=O)c1ccc(-c2cn3ccc(C)cc3n2)cc1`: -58.3% (inactive); `COC(=O)c1cc(NC(=O)c2nn(C)c(=O)c3ccccc23)cc(C(=O)OC)c1`: 51.2% (active); `CSc1nc2ccc(NC(=O)c3c(F)cccc3F)cc2s1`: -79.2% (inactive). Next, `O=C(NNC(=O)c1cc(S(=O)(=O)N2CCCCC2)ccc1Cl)c1ccccc1O`: 16.6% (inactive); `CN(C)c1ccc(-n2cccc2/C=C2/SC(=Nc3ccc(F)cc3)NC2=O)cc1`: 53.3% (active). In the case of `O=C(Nc1ccc(N2C(=O)c3cccc4cccc(c34)C2=O)cc1)c1ccc(N2CCCCC2)c([N+](=O)[O-])c1`, the inhibition is -6.66% (inactive). Consider `CCCn1c2ccccc2c2cnn(CC(=O)NCCCN3CCCCC3CC)c(=O)c21` (stereo not given), for which the inhibition is 24% (inactive). Next, `COc1ccc(Cn2c(=S)[nH]c3cc(C(=O)N4CCCCC4)ccc3c2=O)cc1`: 14.8% (inactive). Next, `O=C(Nc1ccc(Br)cc1)c1cccc(NC(=O)C2C3CC4OC(=O)C2C4C3)c1` (stereo not given): 8.16% (inactive); `CN(C(=O)CSc1nncc2ccccc12)C1CCCCC1`: -30.3% (inactive). Next, `COc1ccccc1N1CCN(C(=O)c2cc(=O)c3cc(C)ccc3o2)CC1`: 40.1% (inactive); `O=C(CCc1ccccc1)Nc1ccc(NC(=O)C2CCCCC2)nc1`: 11% (inactive); `N#Cc1ccc(C(=O)Nc2nc(-c3cccs3)c(C(=O)C(F)(F)F)s2)cc1`: 83.2% (active).

With `O=[N+]([O-])c1ccccc1S(=O)(=O)Nc1cccc2cccnc12`, the inhibition is 94.5% (active).

For the compound `COc1ccc(S(=O)(=O)N(CC(=O)N/N=C/c2ccccc2C(=O)O)c2ccccc2OC)cc1`, the inhibition was -6.42% (inactive). Take `Cn1nnnc1-c1cc(Cl)cc(Cl)c1`: the inhibition is 16.3% (inactive). Take `CC(Nc1nc(N2CCCC2)nc2ccccc12)c1ccccc1` (stereo not given): the inhibition was 70.8% (active).

Consider `COc1cccc(CNC(=O)Cc2csc(Nc3nc(=S)[nH]c4ccccc34)n2)c1`, for which the inhibition was 60.5% (active).

For `C=CCn1c(C)cc(C2=NNC(=NCC)SC2)c1C`, the inhibition was 97.3% (active). Next, `N#Cc1ccc(Oc2cc(C(F)(F)F)nc(-c3ccccn3)n2)cc1`: 11.2% (inactive); `CCN(C(=O)CN1C(=O)/C(=C/c2ccc(F)cc2)SC1=S)C1CCS(=O)(=O)C1` (stereo not given): -3.51% (inactive); `O=C(CNC(=O)c1ccccc1F)OCC(=O)c1c[nH]c2ccccc12`: 6.82% (inactive).

For the compound `Cc1ccc2[nH]c3c(=O)n(CC(=O)NCCc4ccc(Cl)cc4)ncc3c2c1`, the inhibition was -13.8% (inactive). For `Cc1c(/C=N\NC(=O)c2cc3ccccc3o2)c2ccccc2n1C` the value was 50.8% (active); for `Cc1ccc(-n2nc3c(=O)n(C(C)C(=O)NCc4ccc5c(c4)OCO5)nc(C)c3c2C)cc1` (stereo not given), 32.4% (inactive); for `COC(=O)c1ccc(Sc2ccc(F)cc2)c(N)c1`, -11% (inactive). Next, `CN(C)c1ccnc2sc3c(=O)n(Cc4ccccc4)cnc3c12`: 59.1% (active). For `COc1ccc(C)c(Cn2c(-c3nonc3N)nc3ccccc32)c1` the value was 45.6% (inactive); for `CCCCn1c(=S)[nH]c2cc(S(=O)(=O)N3CCCCC3)ccc21`, -7.07% (inactive).

On to `COc1cccc(CNc2nc(C(F)(F)F)nc3ccccc23)c1`, for which the inhibition was 31.6% (inactive).
